Data from PubChem BioAssay AID1159580 (chemical genetic matrix, 2015).
“And” between values parts separate entries of the source, which are not always exact repeats. Equal values may be shown once. Out of some 5,500 compounds screened, about 2,000 (36%) were called active. Inconclusive results (about 18%) are left out. No stated cut-off is given here; in the data, active means normalized growth mostly below about 0.91 (no sharp cut-off); inconclusive means no clear call, values can overlap the other calls; inactive means mostly above about 0.92. The list shows a part of the results.

Test: chemical genetic growth profiling, strain panel (AID 1159580);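 further: tested at 20 µM; growth read once vehicle control cultures reached saturation at 30 °C; 1 = growth at the plate median or of vehicle wells; lower values mean less growth of the strain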
Settings: growth OD

Measured: normalized growth

CCCCC1C(=O)N(c2ccccc2)N(c2ccccc2)C1=O
inactive: S. cerevisiae deletion strains, locus YJR075W, strain HOC1, hits give low values 1 | S. cerevisiae deletion strains, locus YKL009W, strain mrt4, hits give low values 0.98 | S. cerevisiae deletion strains, locus YKL068W, hits give low values 0.963 | S. cerevisiae deletion strains, locus YKL085W, strain MDH1 (second series), hits give low values 0.959 | S. cerevisiae deletion strains, locus YKL085W, strain MDH1, hits give low values 0.959 | S. cerevisiae deletion strains, locus YKL160W, strain elf1, hits give low values 1.01 | S. cerevisiae deletion strains, locus YKL190W, strain CNB1, hits give low values 0.972 | S. cerevisiae deletion strains, locus YKR001C, strain vps1, hits give low values 0.994 | S. cerevisiae deletion strains, locus YKR026C, strain gcn3, hits give low values 0.988 | S. cerevisiae deletion strains, locus YKR091W, strain srl3, hits give low values 0.986 | S. cerevisiae deletion strains, locus YLL001W, strain dnm1, hits give low values 0.992 | S. cerevisiae deletion strains, locus YLL026W, hits give low values 0.99 | S. cerevisiae deletion strains, locus YLL041C, strain sdh2, hits give low values 0.985 | S. cerevisiae deletion strains, locus YLR027C, strain aat2, hits give low values 0.987 | S. cerevisiae deletion strains, locus YLR039C, strain RIC1, hits give low values 0.895 | S. cerevisiae deletion strains, locus YLR058C, strain SHM2, hits give low values 0.987 | S. cerevisiae deletion strains, locus YLR102C, strain apc9, hits give low values 0.983 | S. cerevisiae deletion strains, locus YLR113W, strain HOG1, hits give low values 0.899 | S. cerevisiae deletion strains, locus YLR221C, strain rsa3, hits give low values 1.02 | S. cerevisiae deletion strains, locus YLR258W, strain gsy2, hits give low values 0.993 | S. cerevisiae deletion strains, locus YLR262C, strain YPT6 (second series), hits give low values 0.93 | S. cerevisiae deletion strains, locus YLR262C, strain YPT6, hits give low values 0.893 | S. cerevisiae deletion strains, locus YLR268W, strain sec22, hits give low values 1.06 | S. cerevisiae deletion strains, locus YLR320W, strain mms22, hits give low values 1.02 | S. cerevisiae deletion strains, locus YLR330W, strain CHS5, hits give low values 0.984 | S. cerevisiae deletion strains, locus YLR342W, strain FKS1 (second series), hits give low values 0.994 | S. cerevisiae deletion strains, locus YLR342W, strain FKS1, hits give low values 0.978 | S. cerevisiae deletion strains, locus YLR357W, strain rsc2, hits give low values 1.04 | S. cerevisiae deletion strains, locus YLR370C, strain arc18, hits give low values 0.973 | S. cerevisiae deletion strains, locus YLR371W, strain rom2, hits give low values 1 | S. cerevisiae deletion strains, locus YLR384C, strain iki3, hits give low values 0.996 | S. cerevisiae deletion strains, locus YLR418C, strain cdc73, hits give low values 0.995 | S. cerevisiae deletion strains, locus YML016C, strain PPZ1, hits give low values 0.98 | S. cerevisiae deletion strains, locus YML032C, strain rad52, hits give low values 1.02 | S. cerevisiae deletion strains, locus YML120C, strain ndi1, hits give low values 0.999 | S. cerevisiae deletion strains, locus YML124C, strain tub3, hits give low values 0.982 | S. cerevisiae deletion strains, locus YMR058W, strain fet3, hits give low values 0.993 | S. cerevisiae deletion strains, locus YMR078C, strain ctf18, hits give low values 0.988 | S. cerevisiae deletion strains, locus YMR125W, strain sto1, hits give low values 0.989 | S. cerevisiae deletion strains, locus YMR129W, hits give low values 0.986 | S. cerevisiae deletion strains, locus YMR205C, strain PFK2, hits give low values 0.989 | S. cerevisiae deletion strains, locus YMR223W, strain ubp8, hits give low values 0.967 | S. cerevisiae deletion strains, locus YMR231W, strain pep5, hits give low values 0.996 | S. cerevisiae deletion strains, locus YMR263W, strain SAP30, hits give low values 0.997 | S. cerevisiae deletion strains, locus YMR307W, strain GAS1, hits give low values 0.971 | S. cerevisiae deletion strains, locus YNL067W, strain RPL9B, hits give low values 1.02 | S. cerevisiae deletion strains, locus YNL071W, strain lat1, hits give low values 0.994 | S. cerevisiae deletion strains, locus YNL128W, strain TEP1, hits give low values 0.99 | S. cerevisiae deletion strains, locus YNL153C, strain GIM3, hits give low values 1.04 and 1 | S. cerevisiae deletion strains, locus YNL175C, strain NOP13, hits give low values 0.971 | S. cerevisiae deletion strains, locus YNL183C, strain NPR1, hits give low values 0.946 | S. cerevisiae deletion strains, locus YNL197C, strain WHI3, hits give low values 0.976 | S. cerevisiae deletion strains, locus YNL209W, strain ssb2, hits give low values 1 | S. cerevisiae deletion strains, locus YNL224C, strain SQS1, hits give low values 0.972 | S. cerevisiae deletion strains, locus YNL233W, strain BNI4, hits give low values 1.04 | S. cerevisiae deletion strains, locus YNL248C, strain rpa49, hits give low values 1.03 | S. cerevisiae deletion strains, locus YNL250W, strain rad50, hits give low values 0.972 | S. cerevisiae deletion strains, locus YNL271C, strain bni1, hits give low values 0.979 | S. cerevisiae deletion strains, locus YNL298W, strain CLA4, hits give low values 0.998 | S. cerevisiae deletion strains, locus YNL307C, strain MCK1, hits give low values 1.01 | S. cerevisiae deletion strains, locus YNL322C, strain KRE1 (second series), hits give low values 0.982 | S. cerevisiae deletion strains, locus YNL322C, strain KRE1, hits give low values 0.973 | S. cerevisiae deletion strains, locus YNR049C, strain mso1, hits give low values 0.985 | S. cerevisiae deletion strains, locus YNR052C, strain pop2, hits give low values 0.999 | S. cerevisiae deletion strains, locus YOL006C, strain TOP1, hits give low values 1.05 | S. cerevisiae deletion strains, locus YOL012C, strain htz1 0.887 | S. cerevisiae deletion strains, locus YOL147C, strain pex11, hits give low values 0.993 | S. cerevisiae deletion strains, locus YOR001W, strain rrp6, hits give low values 0.99 | S. cerevisiae deletion strains, locus YOR061W, strain CKA2, hits give low values 0.977 | S. cerevisiae deletion strains, locus YOR069W, strain VPS5, hits give low values 0.984 | S. cerevisiae deletion strains, locus YOR070C, strain gyp1, hits give low values 0.999 | S. cerevisiae deletion strains, locus YOR080W, strain dia2, hits give low values 0.987 | S. cerevisiae deletion strains, locus YOR083W, strain WHI5 (second series), hits give low values 0.994 | S. cerevisiae deletion strains, locus YOR083W, strain WHI5, hits give low values 1.02 | S. cerevisiae deletion strains, locus YOR106W, strain vam3, hits give low values 1.03 | S. cerevisiae deletion strains, locus YOR136W, strain idh2, hits give low values 0.982 | S. cerevisiae deletion strains, locus YOR144C, strain elg1, hits give low values 0.985 | S. cerevisiae deletion strains, locus YOR184W, strain ser1, hits give low values 1 | S. cerevisiae deletion strains, locus YOR231W, strain MKK1, hits give low values 0.933 | S. cerevisiae deletion strains, locus YOR265W, strain rbl2, hits give low values 0.988 | S. cerevisiae deletion strains, locus YOR270C, strain vph1, hits give low values 1.02 | S. cerevisiae deletion strains, locus YOR290C, strain snf2, hits give low values 1.02 | S. cerevisiae deletion strains, locus YOR316C, strain cot1, hits give low values 0.986 | S. cerevisiae deletion strains, locus YPL051W, strain arl3, hits give low values 0.992 | S. cerevisiae deletion strains, locus YPL055C, strain LGE1, hits give low values 1 and 0.997 | S. cerevisiae deletion strains, locus YPL078C, strain atp4, hits give low values 1.02 | S. cerevisiae deletion strains, locus YPL106C, strain sse1, hits give low values 1.01 | S. cerevisiae deletion strains, locus YPL240C, strain hsp82, hits give low values 0.994 | S. cerevisiae deletion strains, locus YPL241C, strain CIN2, hits give low values 0.981 and 1 | S. cerevisiae deletion strains, locus YPL256C, strain CLN2, hits give low values 0.914 | S. cerevisiae deletion strains, locus YPR119W, strain clb2, hits give low values 0.977 | S. cerevisiae deletion strains, locus YPR141C, strain kar3, hits give low values 0.961 | S. cerevisiae deletion strains, locus YPR163C, strain tif3, hits give low values 1 | S. cerevisiae deletion strains, locus YPR167C, strain met16, hits give low values 0.993 | S. cerevisiae deletion strains, strain wtn01, hits give low values 1.02 | S. cerevisiae strains, strain wild type, hits give low values 0.984
